# KinaseGlo FLuc = Counterscreen for Luciferase (Kinase-Glo TM) Inhibition; Kinase-Glo luciferase, ATP luminescence, 8 min; AID 1379, 2008; Potency, µM (series often up to 38.3 µM), without a hit: top-dose activity change, negative = inhibition, usual class: inhibitors; 200,000 compounds, 0.28% hits; note: % is set by controls: 0 for no effect and ±100 for the full control effect; nearly all actives have a fitted effect of over 60% in size
#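 Substrate mix (final 50 mM imidazole pH 7.2, 50 mM KCl, 7 mM MgCl2, 10 uM ATP, 0.01% Tween 20, 0.05% BSA) plus pin-tool compound, then Kinase-Glo detection mix; 8 min ambient, luminescence read.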
# Rab9 promoter act = qHTS Assay for Rab9 Promoter Activators | AID 485297, 2010 | 320,000 compounds, 2.8% hits | Potency, µM (highest dose often 9.22 µM), for inactives: at the top dose activation, negative = inhibition, actives largely listed as activators | Huh7 Rab9 promoter-luciferase reporter, luminescence, 24 h; note: % of control where 0% means no effect; nearly all actives have a fitted effect of over 60% in size
#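 Luminescence read-out: Huh7 cells stably expressing Rab9-luciferase, treated 24 h with compound at 37 °C, then lysed with luciferase reagent for 10 min at ambient before reading.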
# SMN2 splice enh = qHTS Assay for Enhancers of SMN2 Splice Variant Expression; HEK293 SMN2-luciferase splicing reporter, luminescence, 30-36 h; Potency, µM (doses to about 46.1 µM), inactives show top-dose activity change, positive = activation, usual class: activators; 210,000 compounds, 2.8% hits; AID 1458, 2008; note: % of control where 0% means no effect; nearly all actives have a fitted effect of over 55% in size
#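 qHTS luciferase splicing reporter: luminescence rises when SMN2 exon 7 is included in transfected HEK293 cells. Compound exposure lasted 30-36 h at 37C, with 4.5 mM final sodium butyrate as control, followed by a ONE-Glo read.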
# ELG1 genotoxic = qHTS screen for small molecules that induce genotoxicity in human embryonic kidney (HEK293T) cells expressing luciferase-tagged ELG1; HEK293T ELG1-luciferase reporter, luminescence, 16 h; Potency, µM (top dose mostly 46 µM), inactives show at the highest dose activity change, positive = activation, actives largely listed as activators; 330,000 compounds, 1.3% hits; note: % of control where 0% means no effect; nearly all actives have a fitted effect of over 60% in size
#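 Reporter readout depends on ELG1 protein level, which increases with genetic stress. After 16 hr compound exposure at 37 °C, luciferase activity was quantified using ONE-Glo.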
# FLuc modulator = qHTS profiling assay for firefly luciferase inhibitor/activator using purifed enzyme and Km concentrations of substrates (counterscreen for miR-21 project); Luciferin 4-monooxygenase (Photinus pyralis), P08659; purified FLuc, Km substrates, luminescence inhibition; Potency, µM (titrated, usually from 57.5 µM), inactives show at the top dose activity change, negative = inhibition, most hits filed as inhibitors; 360,000 compounds, 6.9% hits; AID 588342, 2011;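 note: plate controls were vehicle for no effect and reference inhibitor for full effect; nearly all actives have a fitted effect of over 55% in size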
# Target sequence (P08659 whole entry, looked up): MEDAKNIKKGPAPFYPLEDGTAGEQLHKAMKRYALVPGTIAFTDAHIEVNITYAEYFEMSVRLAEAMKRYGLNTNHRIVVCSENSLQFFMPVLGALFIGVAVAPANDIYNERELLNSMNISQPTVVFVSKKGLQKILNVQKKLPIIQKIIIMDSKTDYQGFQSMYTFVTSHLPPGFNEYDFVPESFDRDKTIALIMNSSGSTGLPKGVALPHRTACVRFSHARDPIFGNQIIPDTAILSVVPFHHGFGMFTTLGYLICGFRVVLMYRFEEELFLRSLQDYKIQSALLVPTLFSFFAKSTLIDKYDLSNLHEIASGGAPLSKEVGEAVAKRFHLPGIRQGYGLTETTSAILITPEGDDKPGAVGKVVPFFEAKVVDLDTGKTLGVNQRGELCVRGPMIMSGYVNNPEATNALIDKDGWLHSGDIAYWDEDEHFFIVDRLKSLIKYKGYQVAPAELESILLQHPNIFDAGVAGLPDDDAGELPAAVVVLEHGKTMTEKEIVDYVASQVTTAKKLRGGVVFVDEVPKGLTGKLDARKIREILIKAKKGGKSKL
#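 Purified P. pyralis luciferase (10nM final) with 10uM D-luciferin and 10uM ATP (Km levels) in 50mM Tris acetate pH 7.5, 10mM Mg acetate, 0.01% Tween-20, 0.05% BSA; qHTS 6-point titration, ~60 µM downward; luminescence read.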
# NPC1 prom act = qHTS Assay for NPC1 Promoter Activators; Huh7 NPC1 promoter luciferase reporter, 24 h; Potency, µM (top dose mostly 9.22 µM), without a hit: at the top dose activation, actives largely listed as activators; 320,000 compounds, 2.4% hits; AID 485313, 2010; note: % of control where 0% means no effect; nearly all actives have a fitted effect of over 60% in size
#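 Huh7 reporter cells (NPC1 promoter driving luciferase) are dosed with compound for 24 h at 37 °C, 5% CO2; luciferase detection reagent is then added and luminescence measured after 10 min at ambient temperature.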
# Numbers without * were called inactive; u = inconclusive; x = no result shown; [ ] = dose if it differs, or a comment. An excerpt weighted towards active compounds, which were near 7.4% of everything screened. Calls come from the whole dose curve; as a rule, active = well fitted curve in the direction sought with a large enough effect; inconclusive = small, poorly fitted or top-dose-only effect, or another doubt; inactive = no such curve, though single readings can be large; an effect the other way counts as inactive or inconclusive. Potency is the fitted concentration of half-maximal effect.
SMILES,KinaseGlo FLuc,Rab9 promoter act,SMN2 splice enh,ELG1 genotoxic,FLuc modulator,NPC1 prom act
CCCCC(=O)Nc1cccc(NC(=O)c2ccc3c(c2)OCO3)c1,-6%,2%,u,0%,19µM*,3%
CCCN1CCC(=O)N([C@H](CSc2ccccc2)CC(C)C)CC1,x,3.2µM*,x,u,21µM*,3.2µM*
COC(=O)c1ccc(OC(=O)c2ccccn2)cc1,-15%,-6%,28%,-5%,11µM*,1%
Cc1nc2scc(-c3ccccc3)c2c(=O)n1N=C1C=CC(=O)C=C1,-7%,u,x,u,19µM*,23%
COC(=O)c1ccc(/C=N/NC(=O)c2cccc(F)c2)cc1,u,3.2µM*,14µM*,u,-66%,2µM*
CCCCNC(=S)NNC(=O)c1cc(-c2cccnc2)nc2ccccc12,x,0%,x,0%,15µM*,-2%
CC(=O)Cc1nnn(-c2cc(C)on2)n1,x,-4%,x,2%,-4%,-9%
COc1cc(-c2ccccc2)nc(N)n1,7%,3.2µM*,1%,16µM*,u,u
O=C(Nc1nc2ccccc2c(=O)s1)c1ccc(F)cc1Cl,x,0%,x,0%,3.8µM*,8%
CC(C)=CC(=O)Nc1ccc2c(c1)OCO2,-27%,x,11µM*,x,11µM*,x
Cc1cc(C)cc(NC(=O)Cc2csc(COc3cccc(C)c3)n2)c1,x,x,x,x,-19%,x
Cc1ccc(N=Cc2c(O)c3ccccc3n(C)c2=O)cc1,x,12%,x,3%,0.43µM*,-2%
COc1ccc(Nc2oc(/C=C/c3cc(OC)c(OC)c(OC)c3)nc2C#N)cc1,x,x,30%,x,-18%,x
Cc1ccc(/C=C/C(=O)c2ccc(O)cc2)cc1,x,u,x,17%,2.1µM*,19%
Cc1cc(C(=O)CCC(=O)N(C)CC(=O)Nc2ccc(OC(F)(F)F)cc2)c(C)s1,x,0%,x,1%,3%,0%
COc1cc2cc(CNc3ccccc3)c(=O)n(CC(=O)Nc3cccc(Cl)c3C)c2cc1OC,x,x,x,x,1%,x
CC(C)(C)c1ccc(C(=O)N/N=C/c2cccc(Cl)c2)cc1,-4%,u,1%,-6%,4.8µM*,u
CC1=NN(c2ccccc2)C(=O)/C1=C\c1cc(C)n(-c2ccccc2)c1C,-2%,23%,-24%,u,0.54µM*,27%
O=C1OC(c2ccccc2)=N/C1=C\N1CCCCC1,-5%,3.5µM*,u,u,9.5µM*,2.8µM*
CCn1cc2nc(SCc3ccccc3Cl)n(Cc3ccc(OC)cc3)c(=O)c2n1,x,x,x,x,-1%,x
Cn1c(CNC(=O)CNC(=O)c2ccccc2)cc(=O)n(C)c1=O,x,-3%,x,-1%,-2%,-4%
O=C(N/N=C/c1c(O)ccc2ccccc12)c1[nH]ncc1Br,2%,-18%,-79%,u,6.7µM*,-7%
O=C(N/N=C/c1cccnc1)c1ccccc1,x,11%,x,10%,u,16%
CC(C)Oc1ncnc2c1[nH]c1ccccc12,x,-16%,x,-2%,15µM*,-9%
CN(C)S(=O)(=O)c1ccc(C(=O)NCCS(=O)(=O)N2CCN(c3ccc(F)cc3)CC2)cc1,x,-11%,x,5%,2%,-4%
SMILES,KinaseGlo FLuc,Rab9 promoter act,SMN2 splice enh,ELG1 genotoxic,FLuc modulator,NPC1 prom act
Cc1cccc(CNc2ccnc(-c3ccoc3)n2)c1,-8%,x,-35%,x,x,x
CNC1C(OC2C(O[C@@H]3C(O)C(O)[C@@H](N=C(N)N)C(O)C3N=C(N)N)OC(C)[C@@]2(O)CO)OC(CO)C(O)C1O (stereo not given in full),-3%,x,4%,x,x,x
N#C/C(=C(/O)COC(=O)Cc1c[nH]c2ccccc12)c1nc2ccccc2[nH]1,-3%,-7%,-11%,0%,15µM*,-1%
O=C(NCc1ccco1)C1OCCc2ccccc21 (stereo not given),0%,-3%,-7%,-1%,0%,-2%
O=C(Nc1ccc2[nH]c(=O)[nH]c2c1)c1ccc([N+](=O)[O-])o1,x,-1%,x,1%,-5%,6%
Clc1ccc(-c2nnc(CCc3ccccc3)o2)c(Cl)c1,-1%,2µM*,13µM*,u,5.4µM*,2.5µM*
COc1ccc(/C=N/Nc2nc3ccccc3c(=O)n2-c2ccccc2)cc1OC,-25%,u,-9%[1.84 µM],10%,1.9µM*,18%
O=C(COc1ccccc1)Nc1nnc(-c2ccc3c(c2)CCCC3)o1,1%,u,u,18µM*,u,u
Cc1ccc(NC(=O)COC(=O)c2ccco2)cc1,-6%,-1%,x,4%,17µM*,-2%
COCCCn1c(=O)c2sccc2n(Cc2ccc(C)cc2)c1=O,x,-2%,x,0%,0%,-1%
COc1ccc(Cl)cc1NC(=O)c1cccc(-n2cnnn2)c1,x,-1%,x,-1%,-1%,3%
CC(=O)Nc1ccc(NC(=O)Nc2ccccc2)cc1,x,u,x,17%,17µM*,u
O=c1n(Cc2ccccc2)nc2n1-c1ccccc1SC2,x,u,x,8%,-18%,u
c1cc(NNc2cccc(-c3nn[nH]n3)c2)cc(-c2nn[nH]n2)c1,1%[7.66 µM],x,-7%[9.22 µM],x,x,x
Fc1cccc(F)c1CSc1nc2ccccc2[nH]1,-7%,1µM*,10µM*,u,u,1.4µM*
Cc1ccc(C(=O)N/N=C\c2cccnc2)s1,x,u,x,u,6.7µM*,24%
N#CCCn1c(=O)cnc2cnc(N3CCNCC3)nc21,0%,x,-3%,x,x,x
Cc1ccc(C(=O)Nc2ccc(N3CCN(C)CC3)cc2)cc1,x,2.5µM*,x,u,19µM*,2.2µM*
O=C(Nc1cccc([N+](=O)[O-])c1)c1cnccn1,1%,1%,19%,1%,-2%,6%
CC(C)(C)C(=O)N1CCN(c2ccc(NC(=O)c3ccco3)cc2)CC1,x,0%,x,-2%,0%,-6%
O=C(CSc1nnc2ccccn12)Nc1ccc2c(c1)OCCO2,x,2.5µM*,x,u,u,u
COc1ccc(C(=O)NCCOc2ccccc2Cl)c(OC)c1OC,x,3.2µM*,x,15µM*,15µM*,4.5µM*
O=S(=O)(c1ccc(-c2nc3ccccc3s2)cc1)N1CCCC1,10%,2.8µM*,-13%,u,-12%,u
C/C(=N\Nc1nc2ccccc2[nH]1)c1cc2ccccc2o1,-24%,u,13µM*,u,2.4µM*,16%

# Screens as filed in PubChem.
